# In all, about 48,000 compounds went through this assay and about 13,000 (27%) showed an effect of 50% or more. This is one part of the list.
# System: Wolbachia pipientis
# Assay: Anti-Wolbachia Cell-Based Screen
# Type: functional
# Design: scale not given: in the data most compounds retested in dose-response had high values
# Conditions: 5 µM
row,SMILES,Percent Effect [%]
1,Cn1cnnc1S(=O)(=O)Cc1cc(Cl)c2c(c1)OCCO2,-9.232
2,COCC(=O)N1CCCn2c(CN3CCCCC3)nnc2C1.O=C(O)C(F)(F)F,-12.43
3,CCNC(=O)[C@@H]1C[C@H](N)CN1C(=O)Cc1cc(C)ccc1C,-8.677
4,O=C1NCCCC[C@@H]1NC(=O)C1(N2CCCCC2)Cc2ccccc2C1,94.83
5,COc1cccc([C@@H]2CN(C3CSCCSC3)C[C@H]2C(=O)O)c1,-1.681
6,CC(=O)c1cccc(NC(=O)N(CCO)C2CCc3ccccc32)c1 (stereo not drawn),6.805
7,Cc1occc1CNC(=O)Nc1ccc2nc(N3CCOCC3)oc2c1,-9.739
8,CN1CCC2(CC1)CN(C)C(=O)C[C@@H]2C(F)(F)F,-12.83
9,Cc1cnn(CC2CCCCN2C(=O)c2ccc3[nH]cnc3c2)c1 (stereo not drawn),112.2
10,CC(=O)N1CCN(C(=O)C[C@@H]2C[C@@H](C(C)C)[C@H](CC#N)C=C2C)CC1,4.574
11,Cc1nnc(CN(Cc2cccc(Br)c2)C2CC2)o1,-10
12,Fc1cnc(N2CCn3c(CN4CCCC4)nnc3C2)nc1.O=C(O)C(F)(F)F,-4.314
13,CC(C)c1cc(NC(=O)CN2CCC(C(N)=O)CC2)on1,115.1
14,CCn1c(=O)n(Cc2nc(C3CC3)no2)c2ccccc21,-1.691
15,COCCN1CCCC(O)(CN2CCN(c3cc(C)ccn3)CC2)C1=O (stereo not drawn),-13.95
16,CN(Cc1ccncn1)c1nccc(CCC(F)(F)F)n1,2.558
17,CNC(=O)[C@@]12CCO[C@@H]1CCN(S(=O)(=O)c1cccc(F)c1)C2,-9.413
18,Cc1ccc(N2CC[C@H]3OCC[C@@]3(C(=O)NC(C)C)C2)nn1.O=C(O)C(F)(F)F,-2.332
19,CC(C)CCN(C(=O)Nc1cccc(C(=O)N(C)C)c1)C1CC1,-4.492
20,COCc1ncc(CN(CCN(C)C)Cc2ccc(C)s2)cn1,-7.942
21,CNc1nc(C2CCCCN2C(=O)C(C)(C)OC)nc2c1CN(C)CC2 (stereo not drawn),100.3
22,O=C(Nc1cccc(C(F)(F)F)c1)N1CCN(CCn2ccnc2)CC1,2.864
23,Cc1cccc(NC(=O)N2CCC3(CCC(C(=O)N(C)C)O3)CC2)c1 (stereo not drawn),100.6

row,SMILES,Percent Effect [%]
1,CCC(C)C(=O)NCc1cccc(OCCN(C)C2CCOCC2)c1 (stereo not drawn),6.512
2,CC(CNC(=O)NCc1ccc2c(c1)OCO2)CC1(C)OCCO1 (stereo not drawn),-13.46
3,O=C(c1cnc2[nH]c(=O)[nH]c(=O)c2c1)N1CCCC1C1CCCC1 (stereo not drawn),-0.6345
4,CC1(C)C[C@H](CCNC(=O)c2ccncc2)c2ccccc2O1,152.5
5,CN(C)c1nc2n(c(=O)n1)CCN2C(=O)Nc1ccccc1,0.604
6,CN(Cc1ccccc1O)C(=O)Nc1cc(F)cc(N2CCCC2)c1,-6.524
7,CN1CCOC(C(=O)Nc2nc(-c3ccc(Cl)cc3)n[nH]2)C1 (stereo not drawn),-7.364
8,CC(=O)N1C[C@@H]2CC[C@H](C1)N(Cc1ccc(Cn3cccn3)cc1)C2,6.393
9,CO[C@H]1CCN(S(=O)(=O)c2cn(C)cn2)[C@H]1Cc1ccccc1.O=C(O)C(F)(F)F,1.513
10,Cc1nn(CC(=O)N2CCN(Cc3cccnc3)CC2)c(C)c1Cl,2.693
11,CC(NC(=O)c1cccs1)C(=O)NS(=O)(=O)c1cccc(C#N)c1 (stereo not drawn),3.018
12,COc1ccccc1OCC(=O)NS(=O)(=O)c1ccccc1F,-1.762
13,O=C1NCCCCC1Sc1n[nH]c(=O)n1C1CC1 (stereo not drawn),-5.028
14,CC(C(=O)N1CCCN(c2ncccc2C#N)CC1)n1cncn1 (stereo not drawn),99.83
15,N#CCSCCCN1CCC(C(=O)N2CCCCCC2)CC1,2.389
16,CCc1ccc(CN2Cc3nccn3CC(Cn3cncn3)C2)o1.O=C(O)C(F)(F)F (stereo not drawn),101.6
17,CN(C(=O)c1ccc(C2CCCO2)s1)C1CCS(=O)(=O)CC1 (stereo not drawn),4.966
18,O=C(NCCN1CCOCC1)NCc1cccnc1-n1cccn1,-2.618
19,CCOCCNC(=O)c1cccnc1N1CCCC1c1ccccn1 (stereo not drawn),122.4
20,Cc1cc(CN2CCCC2)cc(Oc2ccc3c(c2)CC(CN)O3)c1 (stereo not drawn),4.792
21,CC(C)c1nc(CN(C)C2CCCN(c3cccnn3)C2)no1 (stereo not drawn),109.3
22,CN(Cc1ccccc1-n1cccn1)c1nc(N)nc2c1CCNCC2,7.066
23,COC[C@@H]1CC[C@H]2[C@H](CCN2S(=O)(=O)c2ccc(F)cc2)O1,6.066

row,SMILES,Percent Effect [%]
1,CC(C)N(CCS(C)(=O)=O)Cc1csc(Cc2ccc(Cl)cc2)n1,-7.743
2,Cc1cc(NCc2cc3n(n2)CCCN(C(=O)C2CCC2)C3)ncn1,87.84
3,CC(c1cccc(-c2ncc(C#N)c(N)n2)c1)N(C)C (stereo not drawn),111.9
4,CCc1nc(-c2noc3ccc(C(=O)NCCN(C)C)cc23)co1,-6.651
5,Cc1ccc(C)c(OC2CCN(C(=O)c3ccc(O)nc3)CC2)c1,-12.69
6,CCN(CC)C(=O)C1CCCN(c2ncnc3oc(C)nc23)C1 (stereo not drawn),73.24
7,O=C(O)C(F)(F)F.c1cnc(N2C[C@H]3CCN(CC4CC4)C[C@H]3C2)cn1,93.44
8,COCCN1CCn2cc(CN(C)Cc3ccco3)nc2C1,6.66
9,CS(=O)(=O)N1CC2(CCN(c3nccs3)CC2)c2ccccc21,6.686
10,c1ccc2[nH]c(C3CCN(Cc4nc(C5CC5)no4)CC3)cc2c1,8.105
11,COc1ccccc1Oc1ncccc1CNC(=O)[C@@H](N)[C@@H](C)O,-22.34
12,Cc1cc(CNc2cc(-c3ccoc3C)nn2CCO)c(C)o1,-24.32
13,Cc1ccc2cccc(C(=O)NCC3CCN(C(C)C)C3)c2n1 (stereo not drawn),-2.471
14,CNC(=O)C1CCN(CC(=O)Nc2cc(C(C)C)no2)CC1,108.1
15,Cl.O=C(NCC(F)F)c1cnc(C2CCCN2)cn1 (stereo not drawn),98.86
16,CC(=O)N1CCOCC(Cc2ccc3c(ccn3C)c2)C1 (stereo not drawn),138.8
17,O=C(NCC(O)c1cccc(F)c1)C1CCN(C2CCCCC2)CC1 (stereo not drawn),-12.87
18,NC(=O)c1cnc(NC2CCN(c3ccccn3)CC2)c(Cl)c1,-2.297
19,CCc1cc(N(C)Cc2noc(C(C)C)n2)nc(N2CCOCC2)n1,-7.429
20,CC(C)CCN1C2(CCN(C(=O)N(C)C)C2)c2ccccc2S1(=O)=O (stereo not drawn),108.8
21,CCC(CC)n1nc(C)cc1NC(=O)C1CCOC1 (stereo not drawn),10.26
22,CCN1CCCCC1C(=O)N1CCN(C(=O)OC)CC1 (stereo not drawn),100.7
